Reference: the supplement of paper PMC6992640
± gives the standard deviation of the averaged measurements.

These compounds were tested on HCI01 (cells of a triple-negative basal-like breast cancer xenograft) (assay: cell viability (% of vehicle); higher = less cytotoxic). Settings: 10 µM; 72 h.
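Also: PDX cells carrying CMV promoter-driven luciferase, viability read as total photon flux per second by IVIS imaging following D-luciferin, vehicle control 0.1% DMSO.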

Point of comparison: `CCOc1cc2ncc(C#N)c(Nc3ccc(F)c(Cl)c3)c2cc1NC(=O)C=CCN(C)C` [Pelitinib (EKB-569)], cell viability 30.5 ± 8.4. Against it:
- CCC(=C(c1ccccc1)c1ccc(OCCN(C)C)cc1)c1ccccc1.O=C(O)CC(O)(CC(=O)O)C(=O)O [Tamoxifen Citrate] — within error, 74 ± 57
- CCCCc1oc2ccc(NS(C)(=O)=O)cc2c1C(=O)c1ccc(OCCCN(CCCC)CCCC)cc1.Cl [Dronedarone HCl] — within error, 29.3 ± 12
- CC(C)CC(NC(=O)CNC(=O)c1cc(Cl)ccc1Cl)B(O)O (stereo not given) — higher, 53.4 ± 8.3
- COC(=O)C1=C(C)NC(C)=C(C(=O)OCCN(C)Cc2ccccc2)C1c1cccc([N+](=O)[O-])c1.Cl (stereo not given) [Nicardipine HCl] — higher, 66 ± 2.2
- CCOC(=O)c1c(CSc2ccccc2)n(C)c2cc(Br)c(O)c(CN(C)C)c12.Cl [Arbidol HCl] — higher, 82.6 ± 33
- CN(C)CCOc1ccc(C(=C(CCCl)c2ccccc2)c2ccccc2)cc1.O=C(O)CC(O)(CC(=O)O)C(=O)O [Toremifene Citrate] — within error, 37.2 ± 1.9
- CN(C)c1ccc(O)c2c1CC1CC3C(N(C)C)C(=O)C(C(N)=O)=C(O)C3(O)C(=O)C1=C2O.Cl (stereo not given) [Minocycline HCl] — higher, 68.2 ± 8.5
- CC(Oc1cc(-c2cnn(C3CCNCC3)c2)cnc1N)c1c(Cl)ccc(F)c1Cl [(R)-Crizotinib] — within error, 60 ± 23
- CC(C)(C)NC(=O)C1CC2CCCCC2CN1CC(O)C(Cc1ccccc1)NC(=O)C(CC(N)=O)NC(=O)c1ccc2ccccc2n1.CS(=O)(=O)O (stereo not given) [Saquinavir mesylate] — higher, 101 ± 20
